Assay results reported in the supplement of paper PMC11732987, “Enantioselective OTUD7B fragment discovery through chemoproteomics screening and high-throughput optimisation” (Communications Chemistry, 2025).

Experiments:
Experiment in all cases: log2 ratio of Biotin-Ahx-Ub-VS probe labelling (fragment/DMSO); higher = less target engagement (more negative = stronger competition), active = hit call of the paper (q ≤ 0.05, log2 ratio ≤ -1)
Details in all cases: compound concentration: 200 uM; treatment time: 3 h
USP19 = target: T1, USP19 (UniProt O94966)
T1 sequence (whole entry): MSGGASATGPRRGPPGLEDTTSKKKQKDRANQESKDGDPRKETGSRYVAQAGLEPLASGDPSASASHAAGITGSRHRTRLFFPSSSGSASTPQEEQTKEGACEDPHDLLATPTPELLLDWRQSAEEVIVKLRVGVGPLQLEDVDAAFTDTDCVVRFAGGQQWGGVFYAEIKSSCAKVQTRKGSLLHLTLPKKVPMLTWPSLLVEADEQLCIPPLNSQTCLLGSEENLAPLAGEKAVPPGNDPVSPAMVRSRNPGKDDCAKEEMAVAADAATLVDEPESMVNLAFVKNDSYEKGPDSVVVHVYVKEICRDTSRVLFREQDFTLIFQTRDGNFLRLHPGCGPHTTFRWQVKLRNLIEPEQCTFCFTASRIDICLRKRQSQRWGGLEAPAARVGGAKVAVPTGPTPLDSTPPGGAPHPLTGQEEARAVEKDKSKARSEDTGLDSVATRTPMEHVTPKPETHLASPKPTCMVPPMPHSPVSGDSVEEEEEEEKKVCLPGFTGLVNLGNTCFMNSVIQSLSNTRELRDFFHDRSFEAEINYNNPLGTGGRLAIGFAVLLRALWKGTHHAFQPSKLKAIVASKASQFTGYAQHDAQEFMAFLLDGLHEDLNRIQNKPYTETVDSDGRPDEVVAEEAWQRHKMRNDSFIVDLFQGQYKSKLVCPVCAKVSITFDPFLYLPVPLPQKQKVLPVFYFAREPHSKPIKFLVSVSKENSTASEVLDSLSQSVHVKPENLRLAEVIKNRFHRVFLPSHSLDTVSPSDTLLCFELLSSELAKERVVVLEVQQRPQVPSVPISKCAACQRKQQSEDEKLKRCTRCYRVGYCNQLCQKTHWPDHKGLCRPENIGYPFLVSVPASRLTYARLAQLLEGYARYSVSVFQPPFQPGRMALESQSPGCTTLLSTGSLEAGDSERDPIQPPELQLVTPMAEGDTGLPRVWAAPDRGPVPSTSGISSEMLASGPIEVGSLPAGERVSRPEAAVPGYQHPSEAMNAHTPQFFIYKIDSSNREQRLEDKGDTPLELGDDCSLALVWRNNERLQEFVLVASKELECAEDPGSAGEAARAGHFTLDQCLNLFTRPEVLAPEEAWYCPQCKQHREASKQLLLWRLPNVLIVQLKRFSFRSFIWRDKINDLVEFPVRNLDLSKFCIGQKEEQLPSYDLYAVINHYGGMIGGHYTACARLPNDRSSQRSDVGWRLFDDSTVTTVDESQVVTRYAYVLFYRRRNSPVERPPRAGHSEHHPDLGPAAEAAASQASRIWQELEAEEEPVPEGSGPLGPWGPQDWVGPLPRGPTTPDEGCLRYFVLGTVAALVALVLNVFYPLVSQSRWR
Method in brief: (§1)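 HEK293T lysate (495 µg per sample, in Tris/CHAPS/IGEPAL buffer with protease inhibitors) was exposed in triplicate for 3 h to fragment at 200 µM or to vehicle, then to Biotin-Ahx-Ub-VS at 0.5 µM final for 1 h. Labelled DUBs were enriched on NeutrAvidin, digested with LysC and trypsin, and analysed by diaPASEF LC-MS/MS. Spectronaut label-free quantities were normalised to the global median, and values are average log2 ratios of fragment over vehicle from an unpaired t-test. Only proteins with ≥2 unique peptides were used.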

USP24 = USP24 (UniProt Q9UPU5)
USP24, sequence (Q9UPU5 whole entry): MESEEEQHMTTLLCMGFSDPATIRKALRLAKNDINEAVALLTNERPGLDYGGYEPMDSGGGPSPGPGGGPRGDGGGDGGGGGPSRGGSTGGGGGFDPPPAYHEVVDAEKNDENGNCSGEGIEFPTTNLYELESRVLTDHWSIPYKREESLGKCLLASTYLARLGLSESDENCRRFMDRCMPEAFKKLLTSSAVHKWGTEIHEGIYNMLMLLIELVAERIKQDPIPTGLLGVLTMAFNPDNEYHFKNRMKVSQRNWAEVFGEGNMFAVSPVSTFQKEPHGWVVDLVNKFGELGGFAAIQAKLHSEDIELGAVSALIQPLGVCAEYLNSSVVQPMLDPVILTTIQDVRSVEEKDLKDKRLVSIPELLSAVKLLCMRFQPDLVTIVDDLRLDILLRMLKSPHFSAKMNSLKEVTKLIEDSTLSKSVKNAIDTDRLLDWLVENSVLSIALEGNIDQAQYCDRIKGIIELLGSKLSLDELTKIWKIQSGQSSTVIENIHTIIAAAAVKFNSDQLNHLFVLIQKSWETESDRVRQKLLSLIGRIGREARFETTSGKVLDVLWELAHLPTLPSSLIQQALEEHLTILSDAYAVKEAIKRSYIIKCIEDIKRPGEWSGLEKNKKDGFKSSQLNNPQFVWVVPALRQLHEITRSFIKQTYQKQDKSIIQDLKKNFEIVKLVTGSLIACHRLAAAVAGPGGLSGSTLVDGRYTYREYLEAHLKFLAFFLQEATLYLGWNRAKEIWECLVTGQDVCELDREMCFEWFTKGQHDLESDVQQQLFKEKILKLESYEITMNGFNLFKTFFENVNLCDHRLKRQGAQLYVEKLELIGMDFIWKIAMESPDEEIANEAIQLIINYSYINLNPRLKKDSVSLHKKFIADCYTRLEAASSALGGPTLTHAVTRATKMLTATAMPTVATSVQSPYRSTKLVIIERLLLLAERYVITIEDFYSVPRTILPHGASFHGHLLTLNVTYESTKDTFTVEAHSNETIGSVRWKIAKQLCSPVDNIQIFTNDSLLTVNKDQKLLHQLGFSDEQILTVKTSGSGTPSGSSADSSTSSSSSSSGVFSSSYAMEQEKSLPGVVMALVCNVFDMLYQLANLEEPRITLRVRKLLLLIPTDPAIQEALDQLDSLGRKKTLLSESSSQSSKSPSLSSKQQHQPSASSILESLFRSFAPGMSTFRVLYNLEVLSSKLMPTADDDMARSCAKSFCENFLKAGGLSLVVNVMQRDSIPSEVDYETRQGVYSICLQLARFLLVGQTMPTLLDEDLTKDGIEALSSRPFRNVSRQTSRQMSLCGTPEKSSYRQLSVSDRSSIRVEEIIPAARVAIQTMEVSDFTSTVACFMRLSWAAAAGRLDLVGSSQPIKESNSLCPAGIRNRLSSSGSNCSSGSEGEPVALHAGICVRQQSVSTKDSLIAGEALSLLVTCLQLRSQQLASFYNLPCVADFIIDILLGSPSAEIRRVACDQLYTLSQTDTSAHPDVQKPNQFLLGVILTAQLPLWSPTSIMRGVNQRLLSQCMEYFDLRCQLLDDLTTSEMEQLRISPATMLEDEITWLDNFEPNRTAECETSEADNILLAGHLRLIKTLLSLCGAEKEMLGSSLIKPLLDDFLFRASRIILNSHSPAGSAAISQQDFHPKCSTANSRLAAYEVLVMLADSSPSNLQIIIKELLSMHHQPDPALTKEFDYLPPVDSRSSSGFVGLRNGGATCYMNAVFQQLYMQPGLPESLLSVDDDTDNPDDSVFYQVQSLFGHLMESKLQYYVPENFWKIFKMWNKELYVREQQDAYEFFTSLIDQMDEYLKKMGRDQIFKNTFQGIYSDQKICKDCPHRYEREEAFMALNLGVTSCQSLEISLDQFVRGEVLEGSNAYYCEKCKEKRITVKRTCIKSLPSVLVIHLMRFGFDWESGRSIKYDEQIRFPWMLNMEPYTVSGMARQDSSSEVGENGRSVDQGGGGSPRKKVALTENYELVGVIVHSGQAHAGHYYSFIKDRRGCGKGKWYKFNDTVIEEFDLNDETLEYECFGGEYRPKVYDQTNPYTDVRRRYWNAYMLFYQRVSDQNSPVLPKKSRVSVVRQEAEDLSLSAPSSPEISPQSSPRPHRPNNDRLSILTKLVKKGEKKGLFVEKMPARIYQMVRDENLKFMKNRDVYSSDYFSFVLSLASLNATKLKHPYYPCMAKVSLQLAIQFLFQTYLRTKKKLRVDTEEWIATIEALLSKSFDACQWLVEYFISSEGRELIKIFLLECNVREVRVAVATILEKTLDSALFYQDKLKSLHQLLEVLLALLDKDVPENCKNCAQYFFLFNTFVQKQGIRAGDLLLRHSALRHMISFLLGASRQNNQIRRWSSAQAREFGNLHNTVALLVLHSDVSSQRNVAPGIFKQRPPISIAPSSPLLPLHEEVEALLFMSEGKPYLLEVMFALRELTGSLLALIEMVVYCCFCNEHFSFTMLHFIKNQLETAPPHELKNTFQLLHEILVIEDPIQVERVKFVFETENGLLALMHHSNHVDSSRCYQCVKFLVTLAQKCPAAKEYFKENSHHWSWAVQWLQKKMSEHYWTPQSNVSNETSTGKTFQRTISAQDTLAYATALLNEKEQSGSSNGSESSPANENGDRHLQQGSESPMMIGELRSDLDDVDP
Method in brief: as §1

USP25 = target: T2, USP25 (UniProt Q9UHP3)
T2 sequence (whole entry): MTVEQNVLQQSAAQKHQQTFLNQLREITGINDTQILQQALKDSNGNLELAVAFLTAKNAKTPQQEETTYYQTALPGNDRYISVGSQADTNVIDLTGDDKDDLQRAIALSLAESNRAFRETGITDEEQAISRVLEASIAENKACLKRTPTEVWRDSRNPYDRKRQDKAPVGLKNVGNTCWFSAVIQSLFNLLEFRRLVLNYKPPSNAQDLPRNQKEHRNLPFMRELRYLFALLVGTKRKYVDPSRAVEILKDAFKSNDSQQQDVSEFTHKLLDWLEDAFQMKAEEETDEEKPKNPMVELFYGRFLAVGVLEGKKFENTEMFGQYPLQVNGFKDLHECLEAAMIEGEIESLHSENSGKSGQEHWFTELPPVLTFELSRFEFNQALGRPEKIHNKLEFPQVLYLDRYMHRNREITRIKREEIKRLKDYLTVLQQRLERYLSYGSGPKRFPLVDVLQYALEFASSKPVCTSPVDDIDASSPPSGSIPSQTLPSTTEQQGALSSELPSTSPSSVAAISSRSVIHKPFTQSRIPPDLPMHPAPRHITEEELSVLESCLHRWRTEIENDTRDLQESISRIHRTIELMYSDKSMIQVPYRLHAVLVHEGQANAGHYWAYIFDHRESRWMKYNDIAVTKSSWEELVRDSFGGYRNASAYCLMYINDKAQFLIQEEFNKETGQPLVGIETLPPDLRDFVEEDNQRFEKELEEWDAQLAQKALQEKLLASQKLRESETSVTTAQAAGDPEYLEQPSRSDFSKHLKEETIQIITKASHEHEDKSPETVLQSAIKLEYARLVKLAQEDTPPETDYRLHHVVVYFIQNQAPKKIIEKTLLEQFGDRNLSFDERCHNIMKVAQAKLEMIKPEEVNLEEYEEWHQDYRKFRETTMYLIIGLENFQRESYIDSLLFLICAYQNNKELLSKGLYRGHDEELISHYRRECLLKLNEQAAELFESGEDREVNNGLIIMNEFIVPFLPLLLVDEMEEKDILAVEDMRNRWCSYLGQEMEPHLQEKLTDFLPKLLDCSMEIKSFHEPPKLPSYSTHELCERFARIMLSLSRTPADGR
Method in brief: as §1

USP28 = target: T3, USP28 (UniProt Q96RU2)
T3 sequence (whole entry): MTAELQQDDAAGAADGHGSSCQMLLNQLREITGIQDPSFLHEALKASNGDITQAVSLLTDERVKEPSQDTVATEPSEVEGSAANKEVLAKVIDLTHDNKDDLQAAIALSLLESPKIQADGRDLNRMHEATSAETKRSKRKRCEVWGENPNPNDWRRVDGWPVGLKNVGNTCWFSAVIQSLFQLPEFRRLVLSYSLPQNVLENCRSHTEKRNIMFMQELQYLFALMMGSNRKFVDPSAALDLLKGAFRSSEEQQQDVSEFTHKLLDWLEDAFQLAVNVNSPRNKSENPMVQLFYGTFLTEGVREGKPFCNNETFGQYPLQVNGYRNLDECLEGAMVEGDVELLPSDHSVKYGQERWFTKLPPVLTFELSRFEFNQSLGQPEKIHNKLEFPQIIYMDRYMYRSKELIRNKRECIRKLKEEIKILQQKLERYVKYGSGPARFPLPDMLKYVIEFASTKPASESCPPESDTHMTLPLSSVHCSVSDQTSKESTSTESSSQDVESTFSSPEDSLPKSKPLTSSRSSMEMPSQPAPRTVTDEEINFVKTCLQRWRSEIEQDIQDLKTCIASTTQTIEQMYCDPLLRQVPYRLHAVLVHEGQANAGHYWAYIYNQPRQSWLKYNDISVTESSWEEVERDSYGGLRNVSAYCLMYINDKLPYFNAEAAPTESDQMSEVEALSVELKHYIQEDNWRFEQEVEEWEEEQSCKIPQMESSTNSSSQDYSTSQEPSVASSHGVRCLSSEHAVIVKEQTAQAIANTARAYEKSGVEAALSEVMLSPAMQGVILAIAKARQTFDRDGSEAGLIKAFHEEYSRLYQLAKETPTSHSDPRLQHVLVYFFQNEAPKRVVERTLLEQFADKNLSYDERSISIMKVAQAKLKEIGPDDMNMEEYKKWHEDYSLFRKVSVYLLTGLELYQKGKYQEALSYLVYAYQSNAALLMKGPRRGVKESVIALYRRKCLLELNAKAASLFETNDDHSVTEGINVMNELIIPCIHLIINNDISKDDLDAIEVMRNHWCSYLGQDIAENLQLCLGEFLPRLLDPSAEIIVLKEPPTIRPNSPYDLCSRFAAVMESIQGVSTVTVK
Method in brief: as §1

Measured: log2 ratio of Biotin-Ahx-Ub-VS probe labelling

O=C(CCl)NCc1cccc(F)c1
inactive: USP19 -0.000373 | USP24 -0.154 | USP25 -0.362 | USP28 -0.556
